Where “and” joins values, the source holds several entries; their conditions need not be identical. Equal values may be shown once. A structure can be active in one record and inactive in another. Calls of active or inactive are those of the source. The calls were made as follows: active = hit-call score of the fitted dose curve at least 0.9, where 1 is the maximum; inactive = score below 0.9.
Assays:
[1] = APR_HepG2_CellCycleArrest_24hr: Apredica 24-hour HepG2 Assay for Cell Cycle Arrest (AID 2282905); conditions: imaging, actives raise or lower the signal;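 also: cell cycle arrest scored as ratio of 2N to 4N nuclear DNA content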
How it was run: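 Compounds at 0.39–200 uM (0.5% DMSO) for 24 h, then fixed and Hoechst 33342 stained. Cell-cycle analysis of nuclear DNA content by high-content imaging, fitted bidirectionally versus DMSO.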

[2] = APR_HepG2_StressKinase_1hr: Apredica 1-hour HepG2 Assay for Stress Kinase (AID 2282906); conditions: HepG2 stress kinase (phospho-c-Jun) imaging, actives raise or lower the signal
How it was run: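 HepG2 cells dosed 0.39-200 uM (0.5% DMSO) for 1 h, then formaldehyde-fixed. Stress kinase read by phospho-c-Jun immunofluorescence using high-content imaging; bidirectional fit vs DMSO.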

[3] = APR_HepG2_NuclearSize_24hr: Apredica 24-hour HepG2 Assay for Nuclear Size (AID 2282907); conditions: high-content imaging, actives raise or lower the signal
How it was run: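 HepG2 cells exposed 24 h to compounds at 0.39–200 uM (0.5% DMSO), fixed, Hoechst 33342 stained and imaged at 20x; nuclear diameter measured by automated image analysis, fitted bidirectionally against DMSO controls.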

[4] = APR_HepG2_CellLoss_24hr: Apredica 24-hour HepG2 Assay for Cell Loss (AID 2282908); conditions: high-content imaging;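 as to AC50: fit in both directions so a hit may be cell loss or gain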
How it was run: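 HepG2 cells exposed 24 hr to 0.39–200 uM compound in duplicate at 0.5% v/v final DMSO. Cells fixed in 3.7% formaldehyde and Hoechst 33342-stained. Cell number came from nuclear imaging at 20x. Bidirectional fit versus DMSO.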

[5] = APR_HepG2_MicrotubuleCSK_24hr: Apredica 24-hour HepG2 Assay for Microtubule CSK Stabilty (AID 2282909); conditions: HepG2 microtubule cytoskeleton imaging, actives raise or lower the signal
How it was run: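 HepG2 cells were treated 24 hr with compound at 0.39–200 uM in duplicate (0.5% DMSO final), then fixed and permeabilized. Alpha-tubulin immunofluorescence was imaged by high-content microscopy, with bidirectional fitting against DMSO and taxol as positive control.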

[6] = APR_HepG2_MitoticArrest_24hr: Apredica 24-hour HepG2 Assay for Mitotic Arrest (AID 2282910); conditions: high-content imaging, actives raise or lower the signal
How it was run: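 HepG2 cells, 24 h exposure at 0.39-200 uM (10 concentrations, duplicate, 0.5% DMSO). Fixed, stained for phospho-histone H3 with Hoechst; imaged by high-content microscopy, bidirectional fit versus DMSO.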

[7] = APR_HepG2_MitoMembPot_24hr: Apredica 24-hour HepG2 Assay for Mitochondrial Membrane Potential (AID 2282911); conditions: imaging, actives raise or lower the signal
How it was run: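 Human hepatoma HepG2 cultures received ten compound concentrations up to 200 uM for 24 hr. Membrane-potential dye signal, captured by automated fluorescence microscopy, was scored for gain or loss against DMSO controls.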

[8] = APR_HepG2_MitoMass_24hr: Apredica 24-hour HepG2 Assay for Mitochondrial Mass (AID 2282912); conditions: high-content imaging, actives raise or lower the signal
How it was run: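 HepG2 cells exposed 24 hr to 0.39–200 uM compound, 0.5% v/v DMSO, in duplicate. Stained before fixation with 250 nM MitoTracker Red CMXRos for 30 min, then imaged at 20x with Hoechst nuclei. Fitted in both directions against DMSO.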

[9] = APR_HepG2_CellCycleArrest_72hr: Apredica 72-hour HepG2 Assay for Cell Cycle Arrest (AID 2282914); conditions: high-content imaging, actives raise or lower the signal
How it was run: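 Cell cycle arrest in HepG2 was scored from nuclear DNA content after 72 hr compound treatment (0.39–200 uM). Activity, either gain or loss, was fitted against the DMSO baseline.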

[10] = APR_HepG2_CellLoss_72hr: Apredica 72-hour HepG2 Assay for Cell Loss (AID 2282915); conditions: high-content imaging
How it was run: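 HepG2 cells exposed 72 h to compound at 0.39–200 uM (10 concentrations, duplicate) in 0.5% DMSO. Fixed with 3.7% formaldehyde and Hoechst 33342-stained. Imaged at 20x; nuclear count gives cell number, fitted bidirectionally versus DMSO.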

[11] = APR_HepG2_P-H2AX_72hr: Apredica 72-hour HepG2 Assay for H2AX Phosphorylation (AID 2282916); conditions: imaging, actives raise or lower the signal;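 also: phospho-histone H2A.x immunostain intensity per cell marking DNA damage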
How it was run: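 HepG2 cells treated 72 h at 0.39–200 uM, 0.5% DMSO final, duplicates. Formaldehyde-fixed, Triton-permeabilised, immunostained for phospho-H2A.x with Hoechst; fluorescence imaged at 20x, bidirectional fit versus DMSO.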

[12] = APR_HepG2_MitoMembPot_72hr: Apredica 72-hour HepG2 Assay for Mitochondrial Membrane Potential (AID 2282917); conditions: imaging, actives raise or lower the signal
How it was run: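 HepG2 cells dosed 72 hr with compound at 0.39–200 uM in duplicate, 0.5% v/v DMSO final. Mitochondria stained with 250 nM MitoTracker Red CMXRos for 30 min before formaldehyde fixation, imaged by high-content fluorescence; bidirectional fit versus DMSO.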

[13] = APR_HepG2_MitoticArrest_72hr: Apredica 72-hour HepG2 Assay for Mitotic Arrest (AID 2282918); conditions: high-content imaging, actives raise or lower the signal
How it was run: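 Mitotic arrest in HepG2 is scored from phospho-histone H3 staining after 72 hr dosing across 0.39–200 uM, with DMSO at 0.5% v/v. Nuclei are identified by Hoechst 33342 and fluorescence intensity is quantified per cell.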

[14] = APR_HepG2_MicrotubuleCSK_72hr: Apredica 72-hour HepG2 Assay for Microtubule CSK Stabilty (AID 2282919); conditions: HepG2 microtubule cytoskeleton, high-content imaging, actives raise or lower the signal
How it was run: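 HepG2 cells were exposed 72 hr to compound at 0.39–200 uM in duplicate (0.5% DMSO final), then fixed and permeabilized. Alpha-tubulin immunofluorescence was imaged by high-content microscopy, with bidirectional fitting against DMSO and taxol as positive control.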

[15] = APR_HepG2_P-H2AX_24hr: Apredica 24-hour HepG2 Assay for H2AX Phosphorylation (AID 2282920); conditions: high-content imaging, actives raise or lower the signal
How it was run: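 Signal comes from a FITC-labeled secondary detecting phospho-histone H2A.x in fixed HepG2 cells, quantified by automated imaging at 20x. Dosing ran 24 hr across 0.39–200 uM with 0.5% v/v DMSO.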

[16] = APR_HepG2_StressKinase_72hr: Apredica 72-hour HepG2 Assay for Stress Kinase (AID 2282921); conditions: HepG2 stress kinase (phospho-c-Jun) imaging, actives raise or lower the signal
How it was run: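 HepG2 cells treated 72 hr with 0.39–200 uM compound, 0.5% v/v DMSO, duplicate wells. After formaldehyde fixation and Triton permeabilization, stained with anti-phospho-c-Jun (1:500) and Cy3 secondary, imaged at 20x. Fitted in both directions against DMSO.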

[17] = APR_HepG2_StressKinase_24hr: Apredica 24-hour HepG2 Assay for Stress Kinase (AID 2282922); conditions: HepG2 stress kinase (phospho-c-Jun) imaging, actives raise or lower the signal
How it was run: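 HepG2 cells exposed 24 h to 0.39–200 uM compound in duplicate (0.5% v/v DMSO final). Cells fixed in 3.7% formaldehyde, permeabilized and immunostained for phospho-c-Jun; read by high-content fluorescence imaging, fitted bidirectionally against DMSO.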

[18] = APR_HepG2_p53Act_72hr: Apredica 72-hour HepG2 Assay for p53 Activation (AID 2282923); conditions: high-content imaging, actives raise or lower the signal;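 also: average cellular p53 protein immunofluorescence intensity in HepG2 cells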
How it was run: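 HepG2 cells exposed 72 h to 0.39–200 uM in 0.5% DMSO, duplicates. Fixed, permeabilized cells immunostained for p53 (Cy5) with Hoechst; imaged at 20x, fluorescence analyzed bidirectionally against DMSO.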

[19] = APR_HepG2_MitoMass_72hr: Apredica 72-hour HepG2 Assay for Mitochondrial Mass (AID 2282924); conditions: high-content imaging, actives raise or lower the signal;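 also: MitoTracker Red CMXRos stain intensity per cell imaged as mitochondrial mass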
How it was run: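 HepG2 cells dosed 72 hr at 0.39–200 uM (0.5% DMSO), in duplicate. MitoTracker Red CMXRos 250 nM loaded 30 min before formaldehyde fixation; high-content fluorescence imaging, bidirectional fit versus DMSO.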

Measured: AC50

O=S1OCC2C(CO1)C1(Cl)C(Cl)=C(Cl)C2(Cl)C1(Cl)Cl (centres undefined)
active: [2] 94.4 µM | [9] 95.3 µM | [10] 100 µM | [14] 117 µM
inactive: all other assays above

[2H]C1([2H])[n+]2ccccc2-c2cccc[n+]2C1([2H])[2H]
active: [9] 75.1 µM | [10] 35.1 µM | [13] 94.5 µM | [14] 143 µM
not listed: [2]
inactive: all other assays above

Oc1ccc(Cl)cc1Cc1ccccc1
inactive: [1] | [3] | [4] | [5] | [7] | [8] | [9] | [10] | [11] | [13] | [14] | [15] | [16] | [17] | [18] | [19]
active: [1] 102 µM [middle of 4 runs] | [4] 77.3 µM [middle of 6 runs] | [5] 34.7 µM and 79.9 µM and 97.3 µM | [8] 47.2 µM and 157 µM and 159 µM | [9] 86.3 µM [middle of 4 runs] | [10] 70 µM [middle of 6 runs] | [11] 112 µM and 122 µM and 34.5 µM | [14] 111 µM and 62.5 µM | [15] 114 µM [middle of 4 runs] | [16] 113 µM and 122 µM and 34.3 µM | [17] 150 µM and 99 µM | [18] 111 µM and 125 µM | [19] 88 µM

CC(C)(C)C(O)/C(=C\c1ccc(Cl)cc1Cl)n1cncn1 (centres undefined)
active: [10] 15.3 µM | [14] 175 µM
not listed: [6] | [12]
inactive: all other assays above

C#CCN1C(=O)COc2cc(F)c(N3C(=O)C4=C(CCCC4)C3=O)cc21
not listed: [18]
inactive: all other assays above

Cc1cc(C)nc(NC(=O)NS(=O)(=O)c2ccccc2C(=O)OC2COC2)n1
not listed: [12]
inactive: all other assays above
